Reference: PubChem BioAssay (Tox21)
Results filed as inconclusive are left out. Calls of active or inactive are those of the source. Unless noted, calls come from the whole dose curve; as a rule, active = well fitted curve in the direction sought with a large enough effect in the repeat runs; inconclusive = weak or mixed curves; inactive = no such curve, though single readings can be large; an effect the other way counts as inactive or inconclusive.

Columns and labels:
[1] = qHTS assay to identify small molecule antagonists of the sonic hedgehog signaling (Shh) pathway (AID 1259369; calls by dose curve; note: nearly all actives have a fitted effect of over 45% in size; note: potency is the fitted concentration of half-maximal effect)
Method in brief: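 Read-out is luminescence from a firefly luciferase gene controlled by the Gli1 response element, in 3T3Gli1-Luc cells pre-incubated 4hr then exposed to compounds and conditioned medium for 24hr.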

[2] = target: Estrogen receptor beta (Homo sapiens) (UniProt Q92731); test: qHTS assay to identify small molecule antagonists of the estrogen receptor beta (ER-beta) signaling pathway (AID 1259378; active = well fitted inhibition curve with a large enough effect in the signal ratio in the repeat runs, not every such curve was filed as active; the % refers to the signal ratio; note: potency is the fitted concentration of half-maximal effect)
Method in brief: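 ER-beta-UAS-bla HEK293T cells in 2% charcoal-stripped FBS medium treated with compound plus 1nM final 17-beta-estradiol for 16 hr at 37C. Beta-lactamase reporter read by FRET substrate fluorescence after 2 hours at room temperature.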

[3] = target: Estrogen receptor (Homo sapiens) (UniProt P03372); test: qHTS assay to identify small molecule agonists of the estrogen receptor alpha (ER-alpha) signaling pathway in the presence of an antagonist (AID 1259383; calls by dose curve; note: top concentration of the series differs between compounds; nearly all actives have a fitted effect of over 15% in size)
Method in brief: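 Luminescent ERE-luciferase reporter, VM7Luc4E2 cells (endogenous ER-alpha); 10.0nM ICI-182,780 final; 15-point compound titration; 22hr at 37C; ONE-Glo, 30min RT.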

[4] = target: Progesterone receptor (Homo sapiens) (UniProt P06401); test: qHTS assay to identify small molecule agonists of the progesterone receptor (PR) signaling pathway (AID 1346784; calls by dose curve; note: nearly all actives have a fitted effect of over 30% in size)
Method in brief: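 HEK 293T PR-UAS-bla reporter cells, 2% charcoal-stripped FBS; 6 hr settle at 37C/5% CO2, compound (DMSO) 16 hr, LiveBLAzer B/G FRET substrate 2 hr RT, fluorescence intensity read.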

[5] = qHTS assay to identify small molecule agonists of the progesterone receptor (PR) signaling pathway - cell viability counter screen (AID 1346799; calls by dose curve; note: nearly all actives have a fitted effect of over 45% in size; note: potency is the fitted concentration of half-maximal effect)
Method in brief: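 HEK293T PR-UAS-bla, 3,000 cells/well, 2% charcoal-stripped FBS; 6 h settle, compound 16 h at 37C/5% CO2; LiveBLAzer 2 h RT, then CellTiter-Glo 30 min RT, luminescence read.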

[6] = qHTS assay to identify small molecule antagonists of the TGF-beta/Smad signaling pathway - cell viability counter screen (AID 1346824); note: nearly all actives have a fitted effect of over 50% in size; note: potency is the fitted concentration of half-maximal effect
Method in brief: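 SBE-bla HEK 293T cells, incubated overnight, then compound plus 0.25 ng/mL TGF-beta1 (stock added) for 5 hr at 37 C. Viability was read in the same wells by CellTiter-Glo luminescence after 30 min at room temperature.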

[7] = qHTS assay to identify small molecule agonists of the TGF-beta/Smad signaling pathway (AID 1346859; active = well fitted activation curve with a large enough effect in the signal ratio in the repeat runs, not every such curve was filed as active; the % refers to the signal ratio; note: series mostly up to about 77 µM)
Method in brief: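 Read-out: fluorescence at 460 and 530 nm (405 nm excitation) after a 2 hr room-temperature incubation with beta-lactamase FRET substrate. SBE-bla HEK 293T cells had been treated with test compounds for 5 hr at 37 C.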

[8] = target: Thyrotropin-releasing hormone receptor (Homo sapiens) (UniProt P34981); test: qHTS assay to identify small molecule antagonists of the thyrotropin-releasing hormone receptor (TRHR) signaling pathway (AID 1346877; active = well fitted inhibition curve with a large enough effect in the repeat runs, not every such curve was filed as active; note: series mostly up to about 51 µM)
Method in brief: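 Calcium signal in dye-loaded TRHR/HEK293 cells; compounds added 5 min before TRH (1 nM final); fluorescence monitored 3 min at 1 s steps.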

[9] = target: Thyrotropin-releasing hormone receptor (Homo sapiens) (UniProt P34981); test: qHTS assay to identify small molecule agonists of the thyrotropin-releasing hormone receptor (TRHR) signaling pathway (AID 1346891; calls by dose curve;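 note: HEK293 cells expressing TRHR with calcium dye readout; series mostly up to about 58 µM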)
Method in brief: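 HEK293/TRHR cells, 1500 per well, 18 h 37 °C; Ca dye 2 h 37 °C; pin-tool compound addition (agonist mode); kinetic fluorescence 3 min, 1 s reads; 15 concentrations, triplicate.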

[10] = qHTS assay to identify small molecule agonists of the androgen receptor (AR) signaling pathway in the presence of an antagonist - cell viability counter screen (AID 1259379); note: nearly all actives have a fitted effect of over 25% in size; note: potency is the fitted concentration of half-maximal effect
Method in brief: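 Each compound was tested at 15 concentrations on MDA-kb2 cells in the presence of 3.0uM nilutamide. Viability was measured by CellTiter-Fluor fluorescence after a 16 hr incubation at 37C in a CO2-free atmosphere.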

[11] = qHTS assay to identify small molecule antagonists of the estrogen receptor beta (ER-beta) signaling pathway - cell viability counter screen (AID 1259382); note: nearly all actives have a fitted effect of over 55% in size; note: potency is the fitted concentration of half-maximal effect
Method in brief: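 CellTiter-Glo ATP luminescence measured after the LiveBLAzer read in the same wells; ER-beta-UAS-bla HEK293T cells, 16 hr compound treatment with 1nM 17-beta-estradiol agonist at 37C, 5% CO2.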

[12] = target: Thyrotropin receptor (Homo sapiens) (UniProt P16473); test: qHTS assay to identify small molecule antagonists of the thyroid stimulating hormone receptor (TSHR) signaling pathway (AID 1259385; calls by dose curve; note: nearly all actives have a fitted effect of over 20% in size)
Method in brief: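 TSHR-HEK293 cells (800/well) plated 18 h, then compounds with Ro20-1724 and TSH at 1.5 ng/mL final, 30 min at room temperature. cAMP quantified by HTRF (cAMP-d2/anti-cAMP-cryptate, 1 h); 15 concentrations in triplicate.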

[13] = qHTS assay to identify small molecule agonists of the estrogen receptor alpha (ER-alpha) signaling pathway in the presence of an antagonist - cell viability counter screen (AID 1259386);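 note: cells exposed to compounds for 22 h at 37 °C before the viability read; nearly all actives have a fitted effect of over 30% in size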; note: potency is the fitted concentration of half-maximal effect
Method in brief: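 Using estrogen-depleted VM7Luc4E2 cells, the 15-concentration compound series was applied together with 10.0nM ICI-182,780 and incubated 22hr at 37C/5% CO2. Cell viability was then scored by CellTiter-Fluor.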

[14] = target: Progesterone receptor (Homo sapiens) (UniProt P06401); test: qHTS assay to identify small molecule antagonists of the progesterone receptor (PR) signaling pathway (AID 1346795; active = well fitted inhibition curve with a large enough effect in the signal ratio in the repeat runs, not every such curve was filed as active; the % refers to the signal ratio)
Method in brief: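 Beta-lactamase reporter, HEK293T PR-UAS-bla line; 2% charcoal-stripped FBS; 6 hr pre-incubation, 37C/5% CO2. Compound + R5020 1 nM final, 16 hr. LiveBLAzer B/G FRET substrate, 2 hr RT; fluorescence intensity read.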

[15] = qHTS assay to identify small molecule agonists of the TGF-beta/Smad signaling pathway - cell viability counter screen (AID 1346829); note: nearly all actives have a fitted effect of over 45% in size; note: potency is the fitted concentration of half-maximal effect
Method in brief: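 Cytotoxicity counter screen: CellTiter-Glo luminescence (30 min, room temperature) measured in the SBE-bla HEK 293T reporter wells after 5 hr compound treatment at 37 C and the 2 hr substrate step.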

[16] = qHTS assay to identify small molecule agonists of the estrogen receptor beta (ER-beta) signaling pathway - cell viability counter screen (AID 1259380); note: nearly all actives have a fitted effect of over 30% in size; note: potency is the fitted concentration of half-maximal effect
Method in brief: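 Compounds dissolved in DMSO were pin-transferred onto ER-beta-UAS-bla HEK293T cells that had settled 6 hr, and exposure ran 16 hr at 37C. Following the reporter read, CellTiter-Glo luminescence after 30 min at room temperature indicated cytotoxicity.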

[17] = qHTS assay to identify small molecule agonists or antagonists of the thyroid stimulating hormone receptor (TSHR) signaling pathway - wild type cell line counter screen (AID 1259384; calls by dose curve)
Method in brief: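 Wild-type Hek293 cells, 800/well, 18 h at 37C, then compound with Ro20-1724 for 30 min RT. cAMP by HTRF (cAMP-d2/anti-cAMP cryptate), 1 h RT, fluorescence read. 15 concentrations, triplicates.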

[18] = qHTS assay to identify small molecule antagonists of the progesterone receptor (PR) signaling pathway - cell viability counter screen (AID 1346798); note: nearly all actives have a fitted effect of over 50% in size; note: potency is the fitted concentration of half-maximal effect
Method in brief: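 Luminescence readout (CellTiter-Glo, 30 min, RT) of viability in PR-UAS-bla HEK293T cells exposed to compound and R5020 agonist for 16 hr at 37C, 5% CO2; run in the same wells as the beta-lactamase reporter read.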

[19] = target: Androgen receptor (Homo sapiens) (UniProt P10275); test: qHTS assay to identify small molecule agonists of the androgen receptor (AR) signaling pathway in the presence of an antagonist (AID 1259381; calls by dose curve; note: nearly all actives have a fitted effect of over 15% in size)
Method in brief: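 Plated MDA-kb2 cells (3,000/well) were pre-incubated 5hr, given nilutamide (3.0uM final) or buffer, then dosed with compounds in DMSO at 15 concentrations. Luciferase activity was quantified by luminescence after 16hr at 37C.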

Measured: Potency

Sequence of Estrogen receptor beta (Homo sapiens) (Q92731 whole entry, looked up): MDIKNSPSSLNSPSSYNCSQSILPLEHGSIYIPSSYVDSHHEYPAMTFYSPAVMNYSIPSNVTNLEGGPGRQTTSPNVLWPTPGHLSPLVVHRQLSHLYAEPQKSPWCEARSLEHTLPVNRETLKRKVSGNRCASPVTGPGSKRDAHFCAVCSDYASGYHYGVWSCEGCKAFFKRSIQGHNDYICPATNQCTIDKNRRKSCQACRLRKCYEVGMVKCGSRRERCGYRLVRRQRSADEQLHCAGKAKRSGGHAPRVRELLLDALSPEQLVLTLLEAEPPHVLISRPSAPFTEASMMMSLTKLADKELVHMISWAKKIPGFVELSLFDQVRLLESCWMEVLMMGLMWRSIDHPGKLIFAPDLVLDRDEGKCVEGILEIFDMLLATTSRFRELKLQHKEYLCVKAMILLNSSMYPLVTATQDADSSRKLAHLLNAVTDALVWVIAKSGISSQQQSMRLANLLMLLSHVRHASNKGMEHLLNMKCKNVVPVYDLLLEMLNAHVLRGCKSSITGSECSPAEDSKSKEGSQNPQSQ
Sequence of Androgen receptor (Homo sapiens) (P10275 whole entry, looked up): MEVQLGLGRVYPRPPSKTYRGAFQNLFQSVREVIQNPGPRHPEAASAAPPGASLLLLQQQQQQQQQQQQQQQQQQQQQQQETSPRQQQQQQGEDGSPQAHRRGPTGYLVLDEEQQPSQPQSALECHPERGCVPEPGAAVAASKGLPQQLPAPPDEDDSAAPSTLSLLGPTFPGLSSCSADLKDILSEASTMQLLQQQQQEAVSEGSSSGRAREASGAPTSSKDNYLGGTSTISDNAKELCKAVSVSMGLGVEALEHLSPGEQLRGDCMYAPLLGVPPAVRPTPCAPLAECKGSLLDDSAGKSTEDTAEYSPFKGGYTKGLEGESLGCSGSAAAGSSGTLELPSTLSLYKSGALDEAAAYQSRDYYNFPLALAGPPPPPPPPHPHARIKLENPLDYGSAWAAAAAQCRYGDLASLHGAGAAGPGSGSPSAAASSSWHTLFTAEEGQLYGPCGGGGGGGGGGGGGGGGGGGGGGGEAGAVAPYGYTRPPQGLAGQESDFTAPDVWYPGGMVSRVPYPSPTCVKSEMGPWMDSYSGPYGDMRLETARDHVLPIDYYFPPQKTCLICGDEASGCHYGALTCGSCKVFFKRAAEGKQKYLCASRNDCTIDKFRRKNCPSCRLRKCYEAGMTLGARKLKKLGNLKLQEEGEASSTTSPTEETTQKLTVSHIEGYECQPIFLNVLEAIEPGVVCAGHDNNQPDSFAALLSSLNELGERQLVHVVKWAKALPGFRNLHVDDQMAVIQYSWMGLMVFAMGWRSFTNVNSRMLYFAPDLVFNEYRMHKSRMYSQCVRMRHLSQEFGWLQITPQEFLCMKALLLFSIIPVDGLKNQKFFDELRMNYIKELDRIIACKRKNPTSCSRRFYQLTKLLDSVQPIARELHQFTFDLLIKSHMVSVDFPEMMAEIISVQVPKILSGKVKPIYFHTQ
Sequence of Thyrotropin receptor (Homo sapiens) (P16473 whole entry, looked up): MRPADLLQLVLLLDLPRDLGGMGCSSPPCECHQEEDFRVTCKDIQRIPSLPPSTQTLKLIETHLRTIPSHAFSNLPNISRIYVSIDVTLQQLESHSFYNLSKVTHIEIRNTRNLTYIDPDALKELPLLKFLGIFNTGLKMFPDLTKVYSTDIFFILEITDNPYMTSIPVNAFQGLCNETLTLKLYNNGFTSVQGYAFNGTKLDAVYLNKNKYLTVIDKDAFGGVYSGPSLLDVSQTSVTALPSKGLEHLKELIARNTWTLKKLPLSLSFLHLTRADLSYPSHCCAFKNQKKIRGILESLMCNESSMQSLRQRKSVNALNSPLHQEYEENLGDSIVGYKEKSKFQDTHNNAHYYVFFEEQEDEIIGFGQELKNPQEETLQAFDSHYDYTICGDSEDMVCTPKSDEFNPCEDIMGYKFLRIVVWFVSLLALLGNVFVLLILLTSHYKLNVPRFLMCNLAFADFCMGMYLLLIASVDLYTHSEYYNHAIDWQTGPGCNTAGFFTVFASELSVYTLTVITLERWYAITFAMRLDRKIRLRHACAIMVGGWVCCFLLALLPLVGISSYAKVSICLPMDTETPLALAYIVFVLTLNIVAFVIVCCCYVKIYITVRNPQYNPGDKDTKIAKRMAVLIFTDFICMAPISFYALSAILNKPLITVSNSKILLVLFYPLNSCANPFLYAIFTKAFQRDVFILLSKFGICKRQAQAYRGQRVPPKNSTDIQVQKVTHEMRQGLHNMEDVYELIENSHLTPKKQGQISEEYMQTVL
Sequence of Progesterone receptor (Homo sapiens) (P06401 whole entry, looked up): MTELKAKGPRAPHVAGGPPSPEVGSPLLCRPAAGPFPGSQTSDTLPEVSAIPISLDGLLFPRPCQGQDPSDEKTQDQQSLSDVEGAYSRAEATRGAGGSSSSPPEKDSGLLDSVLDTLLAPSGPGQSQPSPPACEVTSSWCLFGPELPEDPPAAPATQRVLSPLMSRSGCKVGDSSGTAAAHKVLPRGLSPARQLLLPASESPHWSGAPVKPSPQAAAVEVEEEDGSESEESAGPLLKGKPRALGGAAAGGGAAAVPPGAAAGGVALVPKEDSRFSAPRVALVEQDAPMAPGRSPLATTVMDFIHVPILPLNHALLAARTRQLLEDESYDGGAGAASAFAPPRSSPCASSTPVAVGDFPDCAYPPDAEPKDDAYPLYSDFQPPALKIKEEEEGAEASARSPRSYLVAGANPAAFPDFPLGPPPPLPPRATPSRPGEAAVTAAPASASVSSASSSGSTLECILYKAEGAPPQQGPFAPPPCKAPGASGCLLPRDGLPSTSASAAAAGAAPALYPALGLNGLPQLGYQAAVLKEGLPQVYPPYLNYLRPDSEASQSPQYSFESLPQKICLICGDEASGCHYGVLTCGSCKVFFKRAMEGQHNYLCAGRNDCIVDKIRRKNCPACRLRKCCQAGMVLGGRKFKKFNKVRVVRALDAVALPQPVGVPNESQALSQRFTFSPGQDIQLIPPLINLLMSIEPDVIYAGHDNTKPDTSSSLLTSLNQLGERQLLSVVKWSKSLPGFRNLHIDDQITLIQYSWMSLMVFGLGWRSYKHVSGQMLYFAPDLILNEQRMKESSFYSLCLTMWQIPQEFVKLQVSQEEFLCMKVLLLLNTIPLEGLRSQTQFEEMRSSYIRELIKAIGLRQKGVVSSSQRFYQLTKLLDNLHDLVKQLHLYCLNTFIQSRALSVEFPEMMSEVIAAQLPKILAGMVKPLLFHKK
Sequence of Thyrotropin-releasing hormone receptor (Homo sapiens) (P34981 whole entry, looked up): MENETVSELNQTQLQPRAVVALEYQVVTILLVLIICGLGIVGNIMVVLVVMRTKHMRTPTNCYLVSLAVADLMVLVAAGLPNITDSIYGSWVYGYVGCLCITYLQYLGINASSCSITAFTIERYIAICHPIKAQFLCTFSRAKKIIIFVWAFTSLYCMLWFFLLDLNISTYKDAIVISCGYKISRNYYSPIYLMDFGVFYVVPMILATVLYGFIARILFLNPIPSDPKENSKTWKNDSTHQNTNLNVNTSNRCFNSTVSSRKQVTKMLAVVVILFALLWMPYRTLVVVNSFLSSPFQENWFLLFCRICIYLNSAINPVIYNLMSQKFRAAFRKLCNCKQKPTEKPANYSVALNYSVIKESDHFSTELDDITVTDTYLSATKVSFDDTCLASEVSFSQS
Sequence of Estrogen receptor (Homo sapiens) (P03372 whole entry, looked up): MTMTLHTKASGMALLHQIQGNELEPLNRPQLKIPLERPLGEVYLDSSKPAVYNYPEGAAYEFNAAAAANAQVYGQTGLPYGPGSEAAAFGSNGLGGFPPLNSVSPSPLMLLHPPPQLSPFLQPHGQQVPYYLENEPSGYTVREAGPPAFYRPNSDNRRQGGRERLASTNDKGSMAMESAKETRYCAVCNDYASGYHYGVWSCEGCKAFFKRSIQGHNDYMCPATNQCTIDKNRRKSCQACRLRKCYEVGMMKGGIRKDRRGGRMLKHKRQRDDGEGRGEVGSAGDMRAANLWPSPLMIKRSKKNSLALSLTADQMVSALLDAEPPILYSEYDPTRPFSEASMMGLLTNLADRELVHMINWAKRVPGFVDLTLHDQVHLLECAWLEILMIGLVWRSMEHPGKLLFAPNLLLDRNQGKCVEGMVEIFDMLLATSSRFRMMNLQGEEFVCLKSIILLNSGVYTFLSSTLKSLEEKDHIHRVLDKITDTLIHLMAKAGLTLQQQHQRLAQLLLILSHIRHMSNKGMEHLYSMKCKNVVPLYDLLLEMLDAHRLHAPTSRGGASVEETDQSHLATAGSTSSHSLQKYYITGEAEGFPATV

C=CC(=O)OCC(C)OCC(C)OCC(C)OC(=O)C=C (stereo not drawn)
inactive: [3] | [4] | [5] | [6] | [7] | [8] | [9]
active: [1] 9.69 µM | [2] 61.1 µM

COc1ccc(OC)c(OC)c1
not listed: [16] | [17] | [18] | [19]
inactive: all other assays above

CCN(CC)C(C)=O
not listed: [3] | [19]
inactive: all other assays above

CCCOc1ccc2nc(NC(=O)OC)[nH]c2c1
not listed: [2] | [5] | [8] | [9] | [12] | [14] | [18]
inactive: all other assays above

NC(N)=NN=C(/C=C/c1ccc([N+](=O)[O-])o1)/C=C/c1ccc([N+](=O)[O-])o1
inactive: [19] | [3] | [17] | [7] | [8] | [9]
active: [1] 2.98 µM | [10] 8.41 µM | [16] 10.6 µM | [11] 23.7 µM | [13] 9.44 µM | [18] 23.7 µM | [5] 23.7 µM | [6] 23.9 µM | [15] 21.3 µM

O=[N+]([O-])c1cc[n+]([O-])cc1
inactive: [10] | [19] | [3] | [17] | [18] | [15] | [7] | [8] | [9]
active: [1] 30.6 µM | [16] 27.3 µM | [13] 68.6 µM

N#CCc1cccc(C(F)(F)F)c1
not listed: [2] | [19]
inactive: all other assays above

O=C(O)/C=C/c1cnc[nH]1
not listed: [2] | [3] | [11] | [19]
inactive: all other assays above

CCN1CCC[C@H]1CNC(=O)c1c(OC)ccc(Br)c1OC
not listed: [2] | [5] | [8] | [9] | [17] | [19]
inactive: all other assays above

CNS(=O)(=O)Cc1ccc2[nH]cc(CCN(C)C)c2c1
not listed: [2] | [3] | [12] | [17] | [18] | [19]
inactive: all other assays above
